# PubChem BioAssay
# The source made the active and inactive calls.
# Experiments:
# [1] = test system: PRMT1 (protein arginine N-methyltransferase 1); assay: small molecules binding arginine methyltransferase PRMT1 – biochemical, small-molecule microarray, 635 nm fluorescence, primary screen (AID 1088); details: higher = more signal;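 further: binding of Prmt1 protein to compounds spotted on small-molecule microarray slides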
# [2] = growth effects on S. cerevisiae YJM789 – YJM789 clinical isolate, OD600, 24 h, basal, primary screen (AID 1089); details: higher = more signal, called active from +8 up or from −8 down;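 further: growth of clinical yeast isolate S. cerevisiae YJM 789 seeded 1000 cells per well; test concentration not given here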
# [3] = S. pombe growth modifiers, basal conditions – strain 972, OD600, 24 h, no modulator, primary screen (AID 1090);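 further: basal condition with compound alone and no growth modifier present; test concentration not given here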; details: S. pombe 972 growth, higher = more signal, called active from +8 up or from −8 down
# [4] = budding yeast growth modifiers under rapamycin – strain BY4716, OD600, 96 h, primary screen (AID 1091); further: test concentration not given here; details: S. cerevisiae BY4716 + rapamycin, higher = more signal, called active from +8 up or from −8 down
# [5] = target: Torsin-1A-interacting protein 2 (Homo sapiens) (UniProt Q8NFQ8); assay: small molecules binding lysate-expressed LULL1 – cell lysate, human LULL1 lysate, 635/667 nm fluorescence, primary screen (AID 1092); details: small-molecule microarray, hLULL1 lysate binding, 635 nm fluorescence; higher = more signal;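 further: probe is lysate of COS7 cells overexpressing human LULL1; score merges per-feature 667 nm fluorescence with signal-to-noise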
# [6] = optical density change of DRC41 E. coli – strain DRC41, OD650, 24 h, E. coli filamentation project, primary screen (AID 1093);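 further: MC1000 strain lacking acrAB efflux and sulA so SOS filamentation is blocked; test concentration not given here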; details: E. coli DRC41 growth, higher = more signal, called active from +8 up or from −8 down
# [7] = probe aLefty2 binding to arrayed compounds – biochemical, biotinylated probe, 635/667 nm fluorescence, primary screen (AID 1094); details: small-molecule microarray, higher = more signal;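 further: score merges spot fluorescence near 667 nm with spot signal-to-noise ratio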
# [8] = test system: Noggin (protein binding on small-molecule microarray); assay: small molecules binding Noggin protein – biochemical, 635/667 nm fluorescence, primary screen (AID 1095); details: 635 nm fluorescence, higher = more signal;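 further: score merges 667 nm feature fluorescence with signal to noise over triplicate slides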
# [9] = target: Neurogenic locus notch homolog protein 3 (Homo sapiens) (UniProt Q9UM47); assay: small molecules binding NOTCH3 protein – biochemical, 635/667 nm fluorescence, primary screen (AID 1096); details: small-molecule microarray, 635 nm fluorescence, higher = more signal
# [10] = probe aEGFR binding to arrayed compounds – biochemical, biotinylated probe, 635/667 nm fluorescence, primary screen (AID 1097); details: small-molecule microarray, higher = more signal;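 further: probe is a biotinylated anti-EGFR antibody binding compounds printed on slides; score combines fluorescence near 667 nm and signal to noise of each spot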
# Chain of Torsin-1A-interacting protein 2 (Homo sapiens) (Q8NFQ8 whole entry, looked up): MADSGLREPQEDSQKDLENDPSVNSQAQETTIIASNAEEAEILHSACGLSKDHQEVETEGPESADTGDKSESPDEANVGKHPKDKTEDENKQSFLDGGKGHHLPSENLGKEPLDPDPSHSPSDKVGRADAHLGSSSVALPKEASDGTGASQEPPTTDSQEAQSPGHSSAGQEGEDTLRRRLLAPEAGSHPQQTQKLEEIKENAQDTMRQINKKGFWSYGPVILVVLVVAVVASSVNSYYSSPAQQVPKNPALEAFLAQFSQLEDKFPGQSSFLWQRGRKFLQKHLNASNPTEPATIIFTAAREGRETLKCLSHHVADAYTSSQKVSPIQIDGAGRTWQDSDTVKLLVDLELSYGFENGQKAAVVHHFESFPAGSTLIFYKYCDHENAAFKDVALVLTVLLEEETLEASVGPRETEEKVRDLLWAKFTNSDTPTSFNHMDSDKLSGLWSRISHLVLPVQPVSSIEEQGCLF
# Chain of Neurogenic locus notch homolog protein 3 (Homo sapiens) (Q9UM47 whole entry, looked up): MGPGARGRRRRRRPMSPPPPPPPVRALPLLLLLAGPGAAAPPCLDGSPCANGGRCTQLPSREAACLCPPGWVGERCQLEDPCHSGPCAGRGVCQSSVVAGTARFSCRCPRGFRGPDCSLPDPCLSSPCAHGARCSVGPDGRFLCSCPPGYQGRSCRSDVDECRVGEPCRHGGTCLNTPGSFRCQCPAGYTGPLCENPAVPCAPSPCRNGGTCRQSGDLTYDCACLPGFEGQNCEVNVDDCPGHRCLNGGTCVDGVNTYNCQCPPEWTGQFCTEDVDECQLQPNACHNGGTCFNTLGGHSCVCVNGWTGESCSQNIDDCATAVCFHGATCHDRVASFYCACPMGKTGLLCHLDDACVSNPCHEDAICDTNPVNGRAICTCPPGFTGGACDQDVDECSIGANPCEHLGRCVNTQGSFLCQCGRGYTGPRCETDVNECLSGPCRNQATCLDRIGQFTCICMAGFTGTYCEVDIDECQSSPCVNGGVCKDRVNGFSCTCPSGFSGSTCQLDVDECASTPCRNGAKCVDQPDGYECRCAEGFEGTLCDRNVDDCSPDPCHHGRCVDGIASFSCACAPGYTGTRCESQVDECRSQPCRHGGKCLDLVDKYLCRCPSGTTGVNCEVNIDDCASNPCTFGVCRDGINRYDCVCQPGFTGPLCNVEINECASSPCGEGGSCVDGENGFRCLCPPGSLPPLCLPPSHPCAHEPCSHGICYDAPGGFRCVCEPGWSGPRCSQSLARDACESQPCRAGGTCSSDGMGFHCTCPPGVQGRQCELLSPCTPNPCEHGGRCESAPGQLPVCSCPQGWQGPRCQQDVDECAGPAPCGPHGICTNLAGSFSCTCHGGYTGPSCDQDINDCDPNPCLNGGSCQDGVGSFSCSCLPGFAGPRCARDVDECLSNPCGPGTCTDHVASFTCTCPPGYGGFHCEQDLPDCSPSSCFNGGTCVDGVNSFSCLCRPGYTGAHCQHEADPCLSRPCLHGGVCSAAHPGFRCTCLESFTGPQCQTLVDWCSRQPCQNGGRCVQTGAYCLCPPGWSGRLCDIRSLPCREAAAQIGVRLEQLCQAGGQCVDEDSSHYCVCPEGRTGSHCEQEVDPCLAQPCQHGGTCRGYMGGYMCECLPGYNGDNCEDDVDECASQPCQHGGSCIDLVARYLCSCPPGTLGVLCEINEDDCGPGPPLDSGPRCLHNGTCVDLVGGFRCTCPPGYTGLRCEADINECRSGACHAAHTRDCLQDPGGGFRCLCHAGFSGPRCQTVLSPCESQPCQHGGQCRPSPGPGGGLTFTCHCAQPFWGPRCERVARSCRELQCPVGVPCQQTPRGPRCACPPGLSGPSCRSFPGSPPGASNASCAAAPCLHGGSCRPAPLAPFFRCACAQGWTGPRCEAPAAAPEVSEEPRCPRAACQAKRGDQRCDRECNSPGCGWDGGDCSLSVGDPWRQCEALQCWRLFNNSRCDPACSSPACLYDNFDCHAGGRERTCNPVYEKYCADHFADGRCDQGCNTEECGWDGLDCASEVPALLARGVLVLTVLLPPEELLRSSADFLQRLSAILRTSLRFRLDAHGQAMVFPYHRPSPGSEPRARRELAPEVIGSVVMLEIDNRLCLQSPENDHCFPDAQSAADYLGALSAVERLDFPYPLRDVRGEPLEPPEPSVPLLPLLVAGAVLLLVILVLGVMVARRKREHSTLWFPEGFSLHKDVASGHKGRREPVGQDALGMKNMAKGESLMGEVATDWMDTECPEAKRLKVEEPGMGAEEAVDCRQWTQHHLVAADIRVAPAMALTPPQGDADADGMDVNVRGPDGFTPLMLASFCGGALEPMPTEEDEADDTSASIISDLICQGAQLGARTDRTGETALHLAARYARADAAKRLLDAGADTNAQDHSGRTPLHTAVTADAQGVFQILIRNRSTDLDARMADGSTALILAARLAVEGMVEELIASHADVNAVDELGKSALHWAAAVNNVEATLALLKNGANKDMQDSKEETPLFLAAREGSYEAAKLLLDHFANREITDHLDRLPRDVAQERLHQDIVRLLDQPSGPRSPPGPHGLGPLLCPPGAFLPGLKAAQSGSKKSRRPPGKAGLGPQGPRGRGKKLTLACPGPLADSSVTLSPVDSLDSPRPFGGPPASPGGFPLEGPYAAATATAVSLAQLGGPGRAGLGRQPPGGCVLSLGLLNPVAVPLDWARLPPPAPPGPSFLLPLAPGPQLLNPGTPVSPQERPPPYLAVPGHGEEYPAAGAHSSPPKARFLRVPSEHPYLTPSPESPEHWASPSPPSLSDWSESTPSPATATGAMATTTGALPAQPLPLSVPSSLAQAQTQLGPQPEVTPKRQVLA
Compound,composite z-score [1],z-score [2],z-score [3],z-score [4],composite z-score [5],z-score [6],composite z-score [7],composite z-score [8],composite z-score [9],composite z-score [10]
O=C1C[C@@](C(=O)NCCN2CCOCC2)(c2ccc([N+](=O)[O-])cc2)[C@@H](c2ccc(CO)cc2)N1C1CCCCC1,1.55,0.406 (inactive),-0.824 (inactive),-0.468 (inactive),3.07,1.48 (inactive),0.138,0.515,1.12,0.23
CCC(=O)[C@]12O[C@@]3([C@@H]4C(=O)OCC[C@@H]41)N(Cc1ccccc1)C(C)=C(C(=O)OC)[C@@H](c1ccccc1)N3C2=O,0.131,-0.641 (inactive),-1.16 (inactive),-1.17 (inactive),-0.417,0.151 (inactive),-0.143,-1.66,-0.406,-0.246
CC(C)[Si]1(C(C)C)O[C@@H](c2ccccc2)c2cc(C3CC3)nc(-c3ccc(Oc4ccccc4)cc3)c21,-0.63,0.995 (inactive),-0.808 (inactive),1.21 (inactive),0.369,1.94 (inactive),-0.142,-0.101,-1.22,-0.169
O=C1O[C@@H](c2ccccc2)[C@@H](c2ccccc2)N2[C@@H](c3ccc(O)cc3)[C@]3(C(=O)Nc4ccccc43)[C@@H](C(=O)N3CCN(c4ncccn4)CC3)[C@H]12,1.29,0.2 (inactive),-1.95 (inactive),1.98 (inactive),2.71,3.16 (inactive),-0.12,-0.534,0.079,-0.179
CCOC(=O)C1=CC[C@@H](c2ccccc2)N(S(=O)(=O)c2ccc(C)cc2)[C@H]1C,1.53,0.889 (inactive),-0.212 (inactive),2.81 (inactive),3.41,-0.607 (inactive),0.0018,0.672,1.09,0.114
N#Cc1ccc(NN2C(C(O)CCc3ccccc3)C=CC3C(=O)N(c4ccccc4)C(=O)C32)cc1 (stereo not given),0.212,-1.53 (inactive),0.222 (inactive),1.13 (inactive),3.01,-1.11 (inactive),0.25,-0.172,1.13,0.35
O=C1O[C@@H](c2ccccc2)[C@@H](c2ccccc2)N2[C@@H](c3ccc(O)cc3)[C@]3(C(=O)Nc4ccc(C#CC5(O)CCCCCC5)cc43)[C@@H](C(=O)Nc3nc4ccccc4s3)[C@H]12,1.54,0.775 (inactive),-0.399 (inactive),1.06 (inactive),2.56,2.03 (inactive),0.718,1.26,1.07,0.267
O=C1O[C@@H](c2ccccc2)[C@@H](c2ccccc2)N2[C@@H](c3ccc(OCCO)cc3)[C@]3(C(=O)Nc4ccc(C#CCCO)cc43)[C@@H](C(=O)N3CCN(c4ncccn4)CC3)[C@H]12,1.54,0.772 (inactive),1.04 (inactive),3.71 (inactive),2.69,1.14 (inactive),-0.124,1.24,1.14,-0.0828
Cc1ccc(N2C(=O)c3ccccc3[C@](C)(C(=O)O)[C@@H]2c2ccc(CO)cc2)nc1,-1.11,0.508 (inactive),-0.633 (inactive),0.653 (inactive),-1.18,1.62 (inactive),-0.15,-2.06,-1.17,-0.427
Cc1ccc(N2C(=O)c3ccccc3[C@](C)(C(=O)NCC(C)C)[C@@H]2c2ccc(CO)cc2)nc1,-0.644,0.42 (inactive),0.374 (inactive),1.43 (inactive),-1.71,-0.277 (inactive),0.456,-1.22,-1.62,0.32
COC(=O)C1=CC(c2ccc(CO)cc2)=CC(c2cccs2)N(Cc2cccc(OC(F)(F)F)c2)C=C1C(=O)OC (stereo not given),1.27,-0.107 (inactive),-1.75 (inactive),0.434 (inactive),3.31,0.241 (inactive),0.006,-0.0249,1.13,-0.0187
O=C(CS)NCCCCCCNC(=O)[C@@H]1C[C@@H]2C(=O)N[C@@H](Cc3ccccc3)C(=O)N2[C@@H]1c1ccc(O)cc1,1.53,0.205 (inactive),1.52 (inactive),1.99 (inactive),2.97,0.988 (inactive),-0.0741,0.652,1.16,-0.0271
C=CC[C@]1(C(=O)O)N=C(c2ccc(OCCCO)cc2)O[C@H]1c1ccccc1,0.707,-0.435 (inactive),-2.83 (inactive),-1.08 (inactive),3.29,0.597 (inactive),-0.0199,-1.1,-0.888,-0.0936
COCCOC(=O)N1C(=O)[C@@]2(c3cc(C#CCCO)ccc31)[C@H](C(=O)N1CCCCCCC1)[C@H]1C(=O)O[C@H](c3ccccc3)[C@H](c3ccccc3)N1[C@@H]2c1ccc(O)cc1,1.56,-3.75 (inactive),-2.94 (inactive),-1.62 (inactive),2.91,3.27 (inactive),1.08,1.11,1.05,0.0645
C=C(CCCC)/C(=C/C[C@@H](OC(=O)c1ccncc1)c1cccc(OCCO)c1)c1cc(C(=O)OC)ccc1OC,1.36,0.526 (inactive),-1.17 (inactive),0.289 (inactive),0.48,1.27 (inactive),-0.0102,1.37,1.04,0.0376
C=CCOC(=O)[C@@H]1[C@H]2C(=O)O[C@H](c3ccccc3)[C@H](c3ccccc3)N2[C@H](c2ccc(OCCOC(=O)[C@H]3C[C@H]4C(=O)N5CCC[C@H]5C(=O)N4[C@H]3c3ccc(O)cc3)cc2)[C@@]12C(=O)Nc1ccccc12,1.51,-0.0259 (inactive),-0.766 (inactive),2.42 (inactive),1.44,2.52 (inactive),0.239,0.684,0.695,0.0459
CCN1C(C)=C(C(=O)OC)[C@@H](c2ccccc2)N2C(=O)[C@@]3(C(=O)OC)O[C@@]12[C@@H]1C(=O)CCC[C@@H]13,1.12,0.352 (inactive),-1.06 (inactive),1.8 (inactive),-0.323,0.0465 (inactive),-0.243,1.57,0.135,0.0173
O=C1C2C=CC(C(O)c3ccccc3)N(n3cnnc3)C2C(=O)N1Cc1ccccc1 (stereo not given),0.345,-1.3 (inactive),0.264 (inactive),-0.881 (inactive),1.28,-0.734 (inactive),0.116,-0.0596,-0.163,-0.0112
CCCC=C(CCC)[C@@H](NS(=O)(=O)c1cccc(C(F)(F)F)c1)c1ccc(C(=O)OC)cc1,0.133,0.483 (inactive),0.441 (inactive),-0.182 (inactive),0.468,-0.228 (inactive),1.06,1.3,0.0083,0.912
COc1ccc([C@H]2C[C@H]3C(Br)=C[C@]2(OC)C(=O)[C@]32CO2)cc1,-0.378,-0.714 (inactive),-3.14 (inactive),-0.577 (inactive),-0.288,-0.987 (inactive),-0.159,0.145,0.372,-0.151
COc1cccc([C@H]2N[C@H](C(=O)O)CC[C@@H]2C)c1,-0.158,-0.535 (inactive),-0.823 (inactive),0.48 (inactive),0.0605,0.395 (inactive),-0.23,0.002,0.202,-0.139
O=C1NC(=O)C2C1C=CC(C(O)C=Cc1ccc([N+](=O)[O-])cc1)N2Nc1ccccn1 (stereo not given),0.403,0.459 (inactive),1.31 (inactive),-0.108 (inactive),1.51,-0.298 (inactive),0.0866,0.289,-0.135,-0.094
CO[C@@H]1COC(=O)CC=C[C@H](C)COC(=O)[C@H](Cc2ccccc2)NC(=O)CC=C[C@H]1C,1.48,-0.346 (inactive),-0.867 (inactive),-1.61 (inactive),-0.844,-0.0298 (inactive),-0.399,1.6,0.202,-0.0773
COc1cccc([C@@H]2[C@@H](C)CC[C@H]3C(=O)N(C)[C@@H](C(C)C)C(=O)N23)c1,-0.652,-0.0534 (inactive),-0.719 (inactive),0.369 (inactive),0.21,0.652 (inactive),-0.0113,0.375,0.374,-0.111
CCCCCCc1nc(-c2cc(C)c(OC)c(C)c2)cc2c1[Si](C(C)C)(C(C)C)O[C@H]2c1ccccc1,-0.118,0.955 (inactive),0.659 (inactive),-0.558 (inactive),-0.685,-0.54 (inactive),-0.107,-0.346,-0.496,-0.168
Cc1ccc(S[C@]2(C(=O)O)CC(=O)N(Cc3ccccc3)[C@@H]2c2ccc(CO)cc2)cc1,0.191,-0.179 (inactive),-2.58 (inactive),0.215 (inactive),1.88,2.49 (inactive),-0.0953,-0.674,-0.0738,-0.136
COc1cc2c(cc1OC)CN(C(=O)[C@@H]1[C@H]3C(=O)O[C@H](c4ccccc4)[C@H](c4ccccc4)N3[C@H](c3ccccc3OCCO)[C@@]13C(=O)Nc1ccccc13)CC2,1.55,2.39 (inactive),1.19 (inactive),5.58 (inactive),1.76,1.92 (inactive),-0.301,0.208,1.05,-0.198
